Hits are enriched below; roughly 7% of the tested compounds scored in any of these assays.
rCAG RNA binder = binders of r(CAG) RNA repeats, primary screen, biochemical, fluorescence; 370,000 tested, 1.3% active; inhibition, % at 3 µM; AID 651821, 2012; r(CAG) RNA repeat, TO-PRO-1 dye displacement fluorescence;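 active = inhibition above the plate cutoff, the mean of all test compounds on that plate plus 3 SD, cut at about 35% in these data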;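 also: 0% = DMSO alone and 100% = 100 µM mitoxantrone as full dye displacement; higher means more dye released from RNA so lower well fluorescence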
ADAM10 inh = human ADAM10 inhibitors, primary screen, biochemical, QFRET, HTS | inhibition, % at 7 µM | recombinant ADAM10, EDANS/DABCYL FRET peptide cleavage, 3 h | 370,000 tested, 0.62% active | AID 720582, 2013;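 active = inhibition above a per-campaign cutoff equal to the mean of compounds falling between control-based bounds plus 3 SD, cut at about 20% in these data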;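 also: 0% = DMSO wells while the 100% control is not disclosed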
AHR act = AHR activators, primary screen, cell-based, luminescence, luciferase reporter, human. Aryl hydrocarbon receptor (Homo sapiens), P35869. AHR-responsive luciferase reporter cells. activation, % at 5 µM. 320,000 tested, 2.5% active. AID 2796, 2010; in the data active = activation above about 47%;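 also: 0% = vehicle wells and 100% = reference agonist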
NR3A LBD binder = binders of NR3A ligand-binding domain, primary screen, biophysical, differential scanning fluorimetry, uHTS. Glutamate receptor ionotropic, NMDA 3A (GRIN3A) ligand-binding domain. NR3A LBD differential scanning fluorimetry, Tm shift; 0% = protein alone, 100% = glycine-bound protein. Tm shift relative to glycine control, % at 25 µM. 340,000 tested, 2.5% active;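 active = melting temperature shift of at least 10% of the positive control shift, at one fixed dose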
KLK7 zymogen act = proKLK7 zymogen activators, primary screen, biochemical, fluorescence intensity | Kallikrein-7 (Homo sapiens), P49862 | purified proKLK7, EDANS-DABCYL substrate fluorescence; 100% is mature enzyme control, 0% vehicle | activation, % at 7 µM | 370,000 tested, 0.9% active;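 active = activation above the mean of all tested compounds plus 3 SD, computed per campaign excluding outliers beyond control limits, cut at about 13% in these data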
ADAM17 inh = ADAM17 inhibitors, primary screen, biochemical, QFRET | Disintegrin and metalloproteinase domain-containing protein 17 (Homo sapiens), P78536 | recombinant ADAM17, EDANS/DABCYL FRET peptide cleavage | inhibition, % at 6.95 µM | 370,000 tested, 0.83% active;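 active = inhibition above the mean of compounds lying between control limits plus 3 SD, set per campaign, cut at about 8.5% in these data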;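 also: 0% = DMSO-only wells as the low control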
Target sequence (P78536 215-824 limits assumed): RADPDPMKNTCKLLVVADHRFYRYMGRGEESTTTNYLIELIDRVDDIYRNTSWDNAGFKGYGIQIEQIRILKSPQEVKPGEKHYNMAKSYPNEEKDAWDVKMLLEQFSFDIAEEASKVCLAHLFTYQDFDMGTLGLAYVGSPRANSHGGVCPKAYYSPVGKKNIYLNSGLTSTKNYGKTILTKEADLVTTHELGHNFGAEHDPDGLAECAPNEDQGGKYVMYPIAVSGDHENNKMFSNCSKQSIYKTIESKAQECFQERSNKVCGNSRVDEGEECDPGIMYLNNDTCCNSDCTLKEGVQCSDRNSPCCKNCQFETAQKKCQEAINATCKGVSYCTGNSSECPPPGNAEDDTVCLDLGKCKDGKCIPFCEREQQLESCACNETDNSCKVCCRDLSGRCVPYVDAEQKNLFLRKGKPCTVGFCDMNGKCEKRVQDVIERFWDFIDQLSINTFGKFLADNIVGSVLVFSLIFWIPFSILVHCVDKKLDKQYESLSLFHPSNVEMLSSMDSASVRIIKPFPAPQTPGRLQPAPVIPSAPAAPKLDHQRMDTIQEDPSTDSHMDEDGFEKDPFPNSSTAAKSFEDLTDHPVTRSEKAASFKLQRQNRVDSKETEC
The depositor's hits bear a star.

Screening O=C(Cc1c(F)cccc1Cl)NNC(=O)Nc1ccc2c(c1)OCO2 returned rCAG RNA binder -6, ADAM10 inh -18, AHR act 53*, NR3A LBD binder -1, KLK7 zymogen act 0 and ADAM17 inh -6.
For O=C(Nc1nc2ccc(F)cc2s1)c1cccc(S(=O)(=O)N2CCc3ccccc32)c1 the results were rCAG RNA binder 9, ADAM10 inh 2, AHR act 25, NR3A LBD binder 14*, KLK7 zymogen act -2 and ADAM17 inh 0.
CCOC(=O)Cn1cc(CN2CCS(=O)(=O)N(Cc3ccc(C)cc3)C(C(=O)OC)C2)nn1 (configuration not stated) was read as rCAG RNA binder 1, ADAM10 inh -7, KLK7 zymogen act 0 and ADAM17 inh -5.
For Cc1nc2cc(NC(=O)Nc3nccs3)ccc2n1C the results were rCAG RNA binder 5, ADAM10 inh 5, AHR act -2, NR3A LBD binder 1, KLK7 zymogen act 0 and ADAM17 inh -2.
`O=C1C(C2=C(O)c3ccccc3C2=O)=Nc2ccccc21` gave rCAG RNA binder 44*, ADAM10 inh -11, AHR act 45, NR3A LBD binder -1, KLK7 zymogen act -2 and ADAM17 inh -6.
For Cc1ccc(NC(=O)c2cc(N3CCOCC3)nc3ccccc23)cc1 the results were rCAG RNA binder -1, ADAM10 inh -100, AHR act 58*, NR3A LBD binder -2, KLK7 zymogen act 3 and ADAM17 inh -34.
Screening Clc1ccc(C2Nc3cccc4cccc(c34)N2)cc1 returned rCAG RNA binder 7, ADAM10 inh -5, AHR act 60*, NR3A LBD binder 3, KLK7 zymogen act 0 and ADAM17 inh -1.
`O=C(CSc1ncccn1)N1CCN(S(=O)(=O)c2ccccc2)CC1` gave rCAG RNA binder -4, ADAM10 inh 8, AHR act 2, NR3A LBD binder -2, KLK7 zymogen act 0 and ADAM17 inh -2.
Screening CC(C)S(=O)(=O)c1csc(NC(=O)Nc2ccc(Cl)cc2)c1 returned rCAG RNA binder 7, ADAM10 inh 12, AHR act 6, NR3A LBD binder 33*, KLK7 zymogen act 0 and ADAM17 inh 0.
`CC(C)(C)c1ccc(-c2nnc(NC(=O)c3ccccc3)s2)cc1` gave rCAG RNA binder 0, ADAM10 inh -3, AHR act 3, NR3A LBD binder -5, KLK7 zymogen act 0 and ADAM17 inh -3.
`CCCCn1c(SCC(=O)c2ccc(OC)c(OC)c2)nc2cc(S(N)(=O)=O)ccc21` gave rCAG RNA binder 2, ADAM10 inh 9, AHR act 7, NR3A LBD binder 2, KLK7 zymogen act 0 and ADAM17 inh 5.
COc1ccc(C(=O)Nc2ccc3cn[nH]c3c2)c(OC)c1 was read as rCAG RNA binder 4, ADAM10 inh -5, AHR act 56*, NR3A LBD binder 1, KLK7 zymogen act 0 and ADAM17 inh 1.
`COC(=O)C1CN(Cc2ccc(F)cc2)CCS(=O)(=O)N1Cc1cn(Cc2ccc(Cl)cc2)nn1` (configuration not stated) gave rCAG RNA binder 6, ADAM10 inh 12, KLK7 zymogen act 0 and ADAM17 inh 2.
COc1ccccc1-c1nnc(SCC(=O)Nc2ccc(Cl)cc2Cl)o1 was read as rCAG RNA binder 9, ADAM10 inh -10, AHR act 57*, NR3A LBD binder -1, KLK7 zymogen act 1 and ADAM17 inh -4.
CC(=O)c1ccc(OCC(=O)Nc2ccc(N3CCCCC3)cc2)cc1 was read as rCAG RNA binder 0, ADAM10 inh -1, AHR act -1, NR3A LBD binder -6, KLK7 zymogen act -1 and ADAM17 inh 0.
`Cc1ccc(NS(=O)(=O)c2ccc(NC(=O)c3ccccc3C(=O)O)cc2)c(C)c1` gave rCAG RNA binder 1, ADAM10 inh -2, AHR act -1, NR3A LBD binder 1, KLK7 zymogen act 0 and ADAM17 inh 0.
`CCOC(=O)C1=CCN(S(=O)(=O)c2ccc(Br)cc2)C1c1ccc(Br)cc1` (configuration not stated) gave rCAG RNA binder 4, ADAM10 inh -7, KLK7 zymogen act 0 and ADAM17 inh 4.
CCOc1ccccc1C(=O)NC(C)c1ccc(-n2ccnc2)cc1 (configuration not stated) was read as rCAG RNA binder -7, ADAM10 inh -3, AHR act 65*, NR3A LBD binder 2, KLK7 zymogen act 1 and ADAM17 inh -1.
For Fc1cccc(Nc2nc3ccccc3n3nnnc23)c1 the results were rCAG RNA binder 3, ADAM10 inh -22, AHR act 47, NR3A LBD binder 2, KLK7 zymogen act 0 and ADAM17 inh 1.
CCCCCCCCN1C(=O)[C@@H](CC(=O)NCCCOC)C[C@@]2(C(=O)OC)C1=C[C@H](C(C)(C)C)O[C@@H]2C was read as rCAG RNA binder 4, ADAM10 inh 18, KLK7 zymogen act 0 and ADAM17 inh 6.
Screening Nc1sc(-c2ccccc2)n[n+]1Cc1cccc2cccnc12 returned rCAG RNA binder -1, ADAM10 inh 1, AHR act 85*, NR3A LBD binder -2, KLK7 zymogen act 0 and ADAM17 inh -1.
Cc1ccc2c(c1)C(=O)N1[C@H]3c4ccccc4OC[C@@H]3[C@H](c3ccccc3)[C@]1(C)C(=O)N2 was read as AHR act 2 and NR3A LBD binder -2.
`CCS(=O)(=O)NC(=O)C1(C)CCN1C(=O)C1(c2ccc(Cl)cc2)CC1` (configuration not stated) gave rCAG RNA binder 1, ADAM10 inh -5, KLK7 zymogen act 0 and ADAM17 inh -4.
For CCN1C(=O)[C@H]2[C@@H](c3ccc(-c4ccc(F)cc4)c(OC)c3)N3CCCC[C@@]3(C(=O)OC)[C@H]2C1=O the results were rCAG RNA binder 4, ADAM10 inh 7, AHR act 1, NR3A LBD binder -3, KLK7 zymogen act 0 and ADAM17 inh 8.6*.
Screening CCOc1ccc(C2C(C#N)=C(N)N3C(=C2C#N)Sc2ccccc23)cc1 (configuration not stated) returned AHR act 11 and NR3A LBD binder -10.
`Cc1ccc(NP(=O)(c2ccc(N(C)C)cc2NC(=O)c2cccs2)N2CCOCC2)cc1` (configuration not stated) gave rCAG RNA binder 1, ADAM10 inh 13, AHR act 59*, NR3A LBD binder -8, KLK7 zymogen act -1 and ADAM17 inh 4.
CCCCOc1ccc(C(=O)NC2CCCCN(Cc3cccc(C(F)(F)F)c3)C2=O)cc1 (configuration not stated) was read as rCAG RNA binder 3, ADAM10 inh 5, KLK7 zymogen act 0 and ADAM17 inh 1.

High-throughput results (PubChem BioAssay)
